What all share (settings): Compound concentration 20.0 uM
In test [1] the target is Tyrosine-protein kinase ABL1 (Homo sapiens) (UniProt P00519).
Test [2] addresses Bromodomain-containing protein 4 (Homo sapiens) (UniProt O60885).
For test [3], the target named is Cyclin-dependent kinase 2 (Homo sapiens) (UniProt P24941).
Test [4] addresses Casein kinase I isoform delta (Homo sapiens) (UniProt P48730).
Test [5] addresses Glycogen synthase kinase-3 beta (Homo sapiens) (UniProt P49841).
Test [6] addresses Mitogen-activated protein kinase 1 (Homo sapiens) (UniProt P28482).
The target in test [7] is T1, Aurora kinase A (Homo sapiens) (UniProt O14965).
T1 sequence (whole entry): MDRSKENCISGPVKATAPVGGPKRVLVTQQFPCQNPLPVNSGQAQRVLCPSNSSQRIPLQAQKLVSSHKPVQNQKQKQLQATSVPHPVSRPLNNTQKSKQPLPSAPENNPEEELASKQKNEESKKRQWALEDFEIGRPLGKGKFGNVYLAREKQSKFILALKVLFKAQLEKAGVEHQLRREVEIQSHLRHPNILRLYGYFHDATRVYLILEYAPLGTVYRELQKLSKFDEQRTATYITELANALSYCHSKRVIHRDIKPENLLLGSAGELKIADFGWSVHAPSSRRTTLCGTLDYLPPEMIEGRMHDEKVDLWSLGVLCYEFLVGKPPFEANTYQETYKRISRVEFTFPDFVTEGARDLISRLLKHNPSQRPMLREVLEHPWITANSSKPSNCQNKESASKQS

Test [8] has as its target T2, Transcription intermediary factor 1-alpha (Homo sapiens) (UniProt O15164).
T2 sequence (whole entry): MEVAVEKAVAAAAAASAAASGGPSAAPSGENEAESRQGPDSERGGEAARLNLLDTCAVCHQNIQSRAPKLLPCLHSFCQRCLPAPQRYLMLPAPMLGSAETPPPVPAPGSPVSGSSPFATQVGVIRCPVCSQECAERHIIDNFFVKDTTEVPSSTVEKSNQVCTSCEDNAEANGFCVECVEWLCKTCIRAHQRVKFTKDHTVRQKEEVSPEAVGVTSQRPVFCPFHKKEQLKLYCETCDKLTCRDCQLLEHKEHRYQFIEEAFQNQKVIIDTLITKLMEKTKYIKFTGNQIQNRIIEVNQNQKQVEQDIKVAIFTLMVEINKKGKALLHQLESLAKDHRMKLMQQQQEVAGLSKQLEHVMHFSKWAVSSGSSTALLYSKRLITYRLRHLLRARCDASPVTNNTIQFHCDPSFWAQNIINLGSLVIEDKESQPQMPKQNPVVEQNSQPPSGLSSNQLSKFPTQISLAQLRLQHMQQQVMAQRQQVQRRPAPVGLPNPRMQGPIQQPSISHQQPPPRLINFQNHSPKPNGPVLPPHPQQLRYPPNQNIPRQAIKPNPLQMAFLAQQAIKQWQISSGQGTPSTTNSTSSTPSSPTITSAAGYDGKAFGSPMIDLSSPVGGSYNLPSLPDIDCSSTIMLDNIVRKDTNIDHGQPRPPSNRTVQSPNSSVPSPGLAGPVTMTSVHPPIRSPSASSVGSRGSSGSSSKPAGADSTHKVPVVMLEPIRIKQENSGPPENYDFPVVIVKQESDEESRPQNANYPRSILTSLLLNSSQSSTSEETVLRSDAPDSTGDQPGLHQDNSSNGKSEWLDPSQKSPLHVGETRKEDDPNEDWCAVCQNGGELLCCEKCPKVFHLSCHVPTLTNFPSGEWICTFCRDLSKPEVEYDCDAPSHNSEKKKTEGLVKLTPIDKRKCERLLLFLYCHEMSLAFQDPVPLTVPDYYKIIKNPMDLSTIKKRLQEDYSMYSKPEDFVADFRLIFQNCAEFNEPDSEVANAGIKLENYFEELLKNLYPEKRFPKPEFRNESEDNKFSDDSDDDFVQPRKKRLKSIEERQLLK

Residues, ends and D or L forms follow the SMILES beside them. *: point of attachment. Cbz = O=C(OCc1ccccc1)*; CH2F = FC*

Sequence of Tyrosine-protein kinase ABL1 (Homo sapiens) (P00519 whole entry): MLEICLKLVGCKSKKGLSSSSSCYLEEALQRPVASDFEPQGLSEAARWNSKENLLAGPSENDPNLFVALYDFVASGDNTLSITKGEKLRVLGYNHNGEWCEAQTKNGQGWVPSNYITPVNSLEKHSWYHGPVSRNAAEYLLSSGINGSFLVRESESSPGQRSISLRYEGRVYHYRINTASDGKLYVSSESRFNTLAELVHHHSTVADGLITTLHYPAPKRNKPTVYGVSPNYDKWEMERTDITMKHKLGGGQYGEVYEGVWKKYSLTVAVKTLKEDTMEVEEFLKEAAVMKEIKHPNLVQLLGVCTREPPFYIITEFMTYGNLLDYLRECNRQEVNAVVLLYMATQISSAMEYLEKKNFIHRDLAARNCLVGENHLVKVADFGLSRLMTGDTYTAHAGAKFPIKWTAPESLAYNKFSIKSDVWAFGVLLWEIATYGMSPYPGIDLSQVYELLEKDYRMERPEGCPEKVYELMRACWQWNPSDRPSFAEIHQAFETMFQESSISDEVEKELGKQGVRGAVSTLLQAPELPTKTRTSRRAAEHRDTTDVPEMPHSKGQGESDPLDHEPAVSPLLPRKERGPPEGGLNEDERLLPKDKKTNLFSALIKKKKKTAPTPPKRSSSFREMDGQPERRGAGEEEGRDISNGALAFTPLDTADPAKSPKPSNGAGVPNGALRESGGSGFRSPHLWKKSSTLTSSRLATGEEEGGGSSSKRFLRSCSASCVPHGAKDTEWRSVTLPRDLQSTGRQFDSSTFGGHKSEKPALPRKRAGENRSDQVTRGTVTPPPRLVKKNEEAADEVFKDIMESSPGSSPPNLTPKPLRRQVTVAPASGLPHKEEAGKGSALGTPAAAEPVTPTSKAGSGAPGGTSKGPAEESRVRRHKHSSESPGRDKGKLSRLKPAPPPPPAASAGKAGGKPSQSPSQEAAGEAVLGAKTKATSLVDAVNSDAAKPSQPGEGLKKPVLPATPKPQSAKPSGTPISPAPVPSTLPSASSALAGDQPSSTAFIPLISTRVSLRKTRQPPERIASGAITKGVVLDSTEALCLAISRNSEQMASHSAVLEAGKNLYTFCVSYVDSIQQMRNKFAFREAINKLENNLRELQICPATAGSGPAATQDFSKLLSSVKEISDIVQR
Sequence of Glycogen synthase kinase-3 beta (Homo sapiens) (P49841 whole entry, looked up): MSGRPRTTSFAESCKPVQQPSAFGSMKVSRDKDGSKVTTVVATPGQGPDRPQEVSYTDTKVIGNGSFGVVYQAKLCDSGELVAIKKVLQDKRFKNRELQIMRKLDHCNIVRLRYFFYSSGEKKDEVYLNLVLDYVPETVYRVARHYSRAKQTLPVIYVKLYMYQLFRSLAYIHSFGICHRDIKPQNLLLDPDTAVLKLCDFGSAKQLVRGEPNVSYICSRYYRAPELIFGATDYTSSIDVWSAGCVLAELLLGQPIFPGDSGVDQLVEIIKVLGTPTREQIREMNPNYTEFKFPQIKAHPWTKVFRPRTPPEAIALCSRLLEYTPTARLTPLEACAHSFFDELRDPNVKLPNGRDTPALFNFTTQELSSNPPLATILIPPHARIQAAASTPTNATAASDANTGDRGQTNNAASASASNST
Sequence of Casein kinase I isoform delta (Homo sapiens) (P48730 whole entry, looked up, canonical isoform): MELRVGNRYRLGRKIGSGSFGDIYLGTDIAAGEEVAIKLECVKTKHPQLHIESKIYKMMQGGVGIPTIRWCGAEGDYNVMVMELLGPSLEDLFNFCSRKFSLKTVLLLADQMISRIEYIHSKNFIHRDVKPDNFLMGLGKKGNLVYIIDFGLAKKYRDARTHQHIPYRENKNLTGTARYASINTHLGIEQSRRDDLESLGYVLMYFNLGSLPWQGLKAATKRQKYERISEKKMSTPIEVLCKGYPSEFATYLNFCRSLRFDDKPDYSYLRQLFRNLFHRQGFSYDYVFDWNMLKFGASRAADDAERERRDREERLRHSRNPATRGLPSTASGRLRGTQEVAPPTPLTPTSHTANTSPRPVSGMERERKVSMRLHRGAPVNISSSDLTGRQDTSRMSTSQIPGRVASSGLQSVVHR
Sequence of Mitogen-activated protein kinase 1 (Homo sapiens) (P28482 whole entry): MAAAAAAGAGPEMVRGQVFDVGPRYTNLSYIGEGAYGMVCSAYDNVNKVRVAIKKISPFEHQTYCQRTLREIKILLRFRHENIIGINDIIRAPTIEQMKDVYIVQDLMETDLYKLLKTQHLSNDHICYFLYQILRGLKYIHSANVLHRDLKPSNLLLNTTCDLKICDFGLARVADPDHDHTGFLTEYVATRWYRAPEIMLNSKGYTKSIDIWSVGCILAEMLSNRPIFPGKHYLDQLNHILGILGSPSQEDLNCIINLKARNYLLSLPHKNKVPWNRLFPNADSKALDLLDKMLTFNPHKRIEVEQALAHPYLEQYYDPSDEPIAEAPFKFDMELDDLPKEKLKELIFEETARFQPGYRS

For the compound `O=C(NCCCCCCCCNC(=O)C(Cl)Cl)C(Cl)Cl`, the thermal shift (ΔTm) in test [1] is 0.05 °C; in test [2], -2.38 °C; in test [3], -0.1 °C; in test [4], -0.18 °C; in test [5], -1.79 °C; in test [6], -0.02 °C. In addition, the ΔTm in test [7] is -1.73 °C; in test [8], 1.02 °C.
With `CC(C)(O)c1ccc(N2Cc3c(ccnc3-c3ccc(F)cc3OCC(F)(F)F)C2=O)cc1`, the ΔTm in test [1] is 1.61 °C; in test [2] it was -2.56 °C; in test [3], -1.07 °C; in test [4], 0.07 °C; in test [5], 0.38 °C; in test [6] it was -10.3 °C. For the same compound, the ΔTm in test [7] is 1.43 °C; in test [8], -1.06 °C.
As to `CN(C)CC(c1ccc(O)cc1)C1(O)CCCCC1` (stereo unspecified), the ΔTm in test [1] was 0.19 °C; in test [2] it was -2.16 °C; in test [3], 0.04 °C; in test [4] it was -0.35 °C; in test [5], -1.41 °C; in test [6], 0.1 °C. For the same compound, the ΔTm in test [7] was -1.27 °C; in test [8] it was 0.3 °C.
Regarding `COc1ccc(CNc2nc(N3CCC[C@H]3CO)ncc2C(=O)NCc2ncccn2)cc1Cl`, the ΔTm in test [1] is 0.44 °C; in test [2], -1.19 °C; in test [3], -0.26 °C; in test [4], 0.12 °C; in test [5], 0.12 °C; in test [6], 0.04 °C. Moreover, the figures for the thermal shift (ΔTm) in test [7] and in test [8] were -1.84 °C and -0.51 °C, respectively.
For `Nc1ncnc2c1c(I)cn2[C@@H]1O[C@H](CO)[C@@H](O)[C@H]1O`, the ΔTm is 2.62 °C in test [1]; -1.63 °C in test [2]; 5.37 °C in test [3]; 6.51 °C in test [4]; 3.65 °C in test [5]; 1.9 °C in test [6]. Also, the ΔTm was 1.18 °C in test [7] and 0.89 °C in test [8].
On to `COc1ccccc1C(=O)Nc1cc2c(cc1N1CCCCC1)n(C)c(=O)n2C`, for which the ΔTm in test [1] was 0.35 °C; in test [2] it was -2.11 °C; in test [3] it was 0.1 °C; in test [4] it was 0.01 °C; in test [5], 0.08 °C; in test [6], 0.17 °C. Further, the ΔTm in test [7] was -1.43 °C; in test [8] it was -0.76 °C.
Turning to `CCN1C(C)(C)CC(Oc2ccc(C(=O)Nc3ccc(NC(=O)Nc4cc(C(C)(C)C)on4)cc3)nc2)CC1(C)C`, the ΔTm in test [1] is 1.14 °C; in test [2], -1.48 °C; in test [3], 0.38 °C; in test [4], 0.21 °C; in test [5] it was 0.25 °C; in test [6], -3.48 °C. Besides, the ΔTm is 0.68 °C in test [7] and -0.32 °C in test [8].
On to `OC1CN=C2c3ccn([C@@H]4O[C@H]([C@H](O)c5ccc(Cl)cc5)[C@@H](O)[C@H]4O)c3N=CN21` (stereo partly specified), for which the shift in melting temperature (ΔTm) is 0.73 °C in test [1]; -1.38 °C in test [2]; 0.66 °C in test [3]; 0.22 °C in test [4]; -0.73 °C in test [5]; 0.16 °C in test [6]. For the same compound, the results for the shift in melting temperature (ΔTm) in test [7] and in test [8] were -0.39 °C and -1.14 °C, respectively.
Consider `CNCc1ccc(-c2cc3cc(F)cc(C(N)=O)c3o2)cc1`, for which the shift in melting temperature (ΔTm) in test [1] was 0.6 °C; in test [2], -0.09 °C; in test [3], 1.2 °C; in test [4], 0.55 °C; in test [5], 0.51 °C; in test [6], 0.83 °C. Also, the ΔTm in test [7] is -1.29 °C; in test [8] it was 0.67 °C.
For the compound `CN(C)CCCCC(=O)Nc1ccc(NC(=S)NC(=O)c2ccc(C(C)(C)C)cc2)cc1`, the ΔTm in test [1] was 0.43 °C; in test [2], -4.74 °C; in test [3] it was 0.19 °C; in test [4], 0.69 °C; in test [5] it was 1.54 °C; in test [6], 0.13 °C. Moreover, the ΔTm in test [7] is -2.09 °C; in test [8], -0.79 °C.
`Cc1nnn(C)c1-c1cnc2c3cc4cnn(C)c4cc3n([C@H](c3ccccc3)C3CCOCC3)c2c1`: the thermal shift (ΔTm) in test [1] is 0.34 °C; in test [2] it was 22.9 °C; in test [3] it was -0.73 °C; in test [4] it was 0.09 °C; in test [5] it was -1.29 °C; in test [6], 0.17 °C. Moreover, the ΔTm in test [7] is -2.95 °C; in test [8] it was 0.06 °C.
On to `N=C(N)SCc1ccc(CN2C(=O)C(=O)c3cc(Br)cc(Br)c32)cc1`, for which the ΔTm in test [1] is -4.26 °C; in test [2] it was -11.4 °C; in test [3], 0 °C; in test [4], -2.52 °C; in test [5], -2.8 °C; in test [6], -1.76 °C. Besides, the ΔTm in test [7] was -5.55 °C; in test [8] it was 0 °C.
Regarding `CC(=O)N1CCC(c2ccc(C(=O)NC(=N)N)cc2C(F)(F)F)CC1`, the shift in melting temperature (ΔTm) is 0.12 °C in test [1]; 0.39 °C in test [2]; 0.7 °C in test [3]; -0.02 °C in test [4]; -0.96 °C in test [5]; 0.47 °C in test [6]. Further, the ΔTm in test [7] is -0.69 °C; in test [8], 1.39 °C.
Take `CC(c1cccc2ccccc12)n1cnc2c(=O)[nH]c(Cc3ccccc3)nc21` (stereo unspecified): the ΔTm was 0.22 °C in test [1]; -5.4 °C in test [2]; -0.82 °C in test [3]; 0.84 °C in test [4]; -1 °C in test [5]; -0.16 °C in test [6]. Also, the ΔTm was -3.08 °C in test [7] and -1.81 °C in test [8].
As for `COc1cc2c(NC3CCN(C)CC3)nc(N3CCCN(C)CC3)nc2cc1OCCCN(C)C`, the ΔTm in test [1] is 0.04 °C; in test [2] it was -1.01 °C; in test [3], 0.12 °C; in test [4], 0.25 °C; in test [5], -0.54 °C; in test [6], 0.4 °C. Moreover, the ΔTm in test [7] is -1.36 °C; in test [8], -0.25 °C.
For `Cc1ccnc(NS(=O)(=O)c2ccc(NC(=O)Nc3ccc(S(=O)(=O)Nc4nccc(C)n4)cc3)cc2)n1`, the thermal shift (ΔTm) in test [1] was 0.29 °C; in test [2], -0.01 °C; in test [3] it was 0.44 °C; in test [4], -0.62 °C; in test [5] it was -1.11 °C; in test [6] it was 0.44 °C. Besides, the ΔTm is -1.78 °C in test [7] and 2.1 °C in test [8].
For the compound `C[C@H](NC(=O)c1cn(C2(C#N)CC2)cn1)C(=O)Nc1nc(-c2cccc(-c3ccn(C)n3)c2)cs1`, the ΔTm in test [1] was 0.58 °C; in test [2] it was -1.99 °C; in test [3], 0.19 °C; in test [4], 0.61 °C; in test [5] it was -0.01 °C; in test [6], -0.23 °C. Besides, the ΔTm is 1.33 °C in test [7] and -0.79 °C in test [8].
Consider `CS(=O)(=O)n1cc2c(n1)CN([C@H]1CO[C@H](c3cc(F)ccc3F)[C@@H](N)C1)C2`, for which the ΔTm is 0.01 °C in test [1]; 1.23 °C in test [2]; 0.1 °C in test [3]; -0.33 °C in test [4]; -0.84 °C in test [5]; 0.32 °C in test [6]. For the same compound, the results for the thermal shift (ΔTm) in test [7] and in test [8] were -2.29 °C and -0.65 °C, respectively.
With `CC(C)Oc1ccc2c(=O)[nH]c3sccc3c2c1`, the shift in melting temperature (ΔTm) is 2.81 °C in test [1]; -1.93 °C in test [2]; 0.87 °C in test [3]; 1.82 °C in test [4]; 0.89 °C in test [5]; 0.11 °C in test [6]. For the same compound, the thermal shift (ΔTm) was -0.48 °C in test [7] and -0.42 °C in test [8].
On to `O=C(NC(Cc1ccccc1)C(=O)NC(Cc1ccccc1)C(=O)CF)OCc1ccccc1` (stereo not drawn) (Cbz-Phe-Phe-CH2F; configuration not given here), for which the ΔTm is 0.45 °C in test [1]; -0.83 °C in test [2]; 0.11 °C in test [3]; -0.3 °C in test [4]; 0.04 °C in test [5]; 0.22 °C in test [6]. Moreover, the ΔTm in test [7] is -2.32 °C; in test [8], 1.22 °C.
Regarding `CC(C)(C)NS(=O)(=O)c1ccc(NC(=O)[C@H](Cc2ccccc2)NC(=O)c2ccc(F)cc2)cc1`, the ΔTm in test [1] was 2.48 °C; in test [2] it was -1.97 °C; in test [3], 0.06 °C; in test [4] it was 0.21 °C; in test [5], 2.59 °C; in test [6], -3.67 °C. Further, the figures for the shift in melting temperature (ΔTm) in test [7] and in test [8] were -0.32 °C and -0.1 °C, respectively.
Take `CCC(=O)N[C@H]1CC[C@@H](C(=O)N(C)c2ccc(-c3nc4ccccc4o3)cc2)C1`: the thermal shift (ΔTm) is 0.54 °C in test [1]; 0.67 °C in test [2]; -0.03 °C in test [3]; 0.1 °C in test [4]; -0.48 °C in test [5]; -0.17 °C in test [6]. The ΔTm was -0.05 °C in test [7] and -0.29 °C in test [8].

The values above are taken from ChEMBL document CHEMBL5724796, “Tm Shift (DSF) assay results for EUbOPEN Chemogenomics Library” (2024).
